Results reported in PubChem BioAssay AID1159580 (chemical genetic matrix, 2015).
Among all 5,500 compounds or so, about 2,000 (36%) were called active. Roughly 18% stayed inconclusive and do not appear here. Cut-off read from the data, not from the text of the source: active = normalized growth mostly below about 0.91 (no sharp cut-off); inconclusive = no clear call, values can overlap the other calls; inactive = mostly above about 0.92. The list shows a part of the results.

Assay: chemical genetic growth profiling, strain panel (AID 1159580);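 note: tested at 20 µM; growth read once vehicle control cultures reached saturation at 30 °C; 1 = growth at the plate median or of vehicle wells; lower values mean less growth of the strain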
Conditions: S. cerevisiae deletion strains, growth OD

Measured: normalized growth

COCCCOc1ccnc(CS(=O)c2nc3ccccc3[nH]2)c1C (stereo not drawn)
inactive: locus YHR030C, strain SLT2, stronger effect = lower value 0.94 | locus YHR079C, strain IRE1, stronger effect = lower value 0.93 | locus YJL095W, strain BCK1, stronger effect = lower value 0.913 | locus YJR066W, strain TOR1, stronger effect = lower value 0.907 | locus YLR113W, strain HOG1, stronger effect = lower value 0.909 | locus YNL183C, strain NPR1, stronger effect = lower value 0.879 | locus YOR231W, strain MKK1, stronger effect = lower value 0.93 | locus YPL256C, strain CLN2, stronger effect = lower value 0.897
